Assay outcomes from PubChem.
Rows were chosen to be rich in hits. Some 8.9% of all compounds tested hit in one or more screens of this group.
ALDH1A1 inh = ALDH1A1 (human) enzyme inhibition; P00352; Purified ALDH1A1, NADH fluorescence, propionaldehyde substrate; Potency, µM (titrated, usually from 75.3 µM), inactives show top-dose activity, negative = inhibition, most hits filed as inhibitors; 220,000 tested, 7.3% active; AID 1030; active = well fitted inhibition curve with a large enough effect, not every such curve was filed as active; inconclusive = small, poorly fitted or top-dose-only effect, or another doubt; inactive = no such curve, though single readings can be large or run the other way;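 also: potency is read from the fitted curve at half-maximal effect; plate controls were no enzyme wells and a reference inhibitor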
NPSR antag = neuropeptide S receptor (human) antagonism, cAMP; Q6W5P4; CHO-NPSR cells, cAMP TR-FRET, antagonist mode; Potency, µM (series often up to 38.3 µM), for the others: at the top dose activity change, negative = inhibition, hits mostly inhibitors; 220,000 tested, 1% active; also: potency is read from the fitted curve at half-maximal effect; nearly all actives have a fitted effect of over 50% in size
Target sequence (Q6W5P4 whole entry, looked up): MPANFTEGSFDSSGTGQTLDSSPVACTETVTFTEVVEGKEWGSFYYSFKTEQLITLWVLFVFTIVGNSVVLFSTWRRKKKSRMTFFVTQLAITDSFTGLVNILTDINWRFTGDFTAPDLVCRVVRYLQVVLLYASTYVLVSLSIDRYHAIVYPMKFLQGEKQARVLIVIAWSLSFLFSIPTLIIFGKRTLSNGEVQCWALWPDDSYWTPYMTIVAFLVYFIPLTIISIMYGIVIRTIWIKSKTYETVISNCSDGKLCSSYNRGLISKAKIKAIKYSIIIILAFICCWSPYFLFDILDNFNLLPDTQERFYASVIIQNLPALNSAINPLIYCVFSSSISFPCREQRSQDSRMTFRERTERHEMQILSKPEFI
12-hLO inh = inhibitors of human 12-lipoxygenase (ALOX12); P18054; purified 12-hLO, xylenol orange hydroperoxide absorbance; Potency, µM (titrated, usually from 57.1 µM), inactives show at the highest dose activity change, negative = inhibition, usual class: inhibitors; 150,000 tested, 0.12% active; also: potency is read from the fitted curve at half-maximal effect; nearly all actives have a fitted effect of over 55% in size
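Purified human 12hLO (150 nM final) was preincubated with compounds for 15 min at room temperature in 25 mM Hepes pH 7.0, 0.01% Triton X-100, then reacted with 40 uM arachidonic acid for 30 min. Hydroperoxide was detected with ferrous iron/xylenol orange.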
IMPase cell inh = membrane-permeable compound that blocks inositol monophosphatase; CHO-M1 cells, IP1 accumulation, HTRF TR-FRET ratio; inhibition (IP1 accumulation), % at 46.1 µM; 120,000 tested, under 10 active; AID 901; active = well fitted curve in the direction sought with a large enough effect in the signal ratio, not every such curve was filed as active; inconclusive = small, poorly fitted or top-dose-only effect, or a change in a side signal; inactive = no such curve, though single readings can be large or run the other way; the % refers to the signal ratio;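 also: cells stimulated with carbachol in lithium chloride buffer; plate controls were DMSO basal wells for no effect and reference inhibitor wells for full effect; higher means more IMPase inhibition seen as more IP1 and lower FRET ratio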
Target sequence (P97697 whole entry, looked up): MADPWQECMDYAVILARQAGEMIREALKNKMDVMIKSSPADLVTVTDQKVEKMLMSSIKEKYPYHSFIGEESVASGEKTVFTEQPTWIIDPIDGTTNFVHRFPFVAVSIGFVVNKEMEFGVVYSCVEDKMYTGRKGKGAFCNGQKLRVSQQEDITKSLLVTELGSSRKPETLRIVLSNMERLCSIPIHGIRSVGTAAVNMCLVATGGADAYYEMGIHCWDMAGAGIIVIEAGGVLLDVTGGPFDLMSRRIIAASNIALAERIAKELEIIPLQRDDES
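Seeded CHO-M1 cells were dosed with compound at up to 46 uM, stimulated with carbachol for 30 min, then lysed in IP-One detection reagents. Higher IP1 lowers the TR-FRET signal.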
IMPase Li cell = cell-permeable IMPase inhibitors with lithium potentiation; AID 1457; Potency, µM (top dose mostly 59.4 µM), for the others: at the highest dose activity, negative = IMPase inhibition, actives largely listed as inhibitors; CHO-M1 cells, IP1 TR-FRET (IP-One), carbachol + lithium; 210,000 tested, 0.35% active;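 also: IP1 builds up when IMPase is blocked and the TR-FRET signal falls; potency is read from the fitted curve at half-maximal effect; plate controls were basal vehicle for no effect and high inhibitor control for full effect; nearly all actives have a fitted effect of over 50% in size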
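CHO cells stably expressing M1 receptor (2000/well, cultured 16–30 h) treated 30 min at 37C with compound plus low lithium. Cytosolic IP1 by TR-FRET (665/620 ratio and 620 channel) after 10 min lysis; AC50 by Hill fit.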
HPGD block = inhibitors of human 15-hydroxyprostaglandin dehydrogenase (HPGD); 150,000 tested, 4.3% active; P15428; purified HPGD, NADH fluorescence kinetic, PGE2 substrate; Potency, µM, for inactives: at the highest dose activity change, negative = inhibition, most hits filed as inhibitors; AID 894; active = well fitted inhibition curve with a large enough effect, not every such curve was filed as active; inconclusive = small, poorly fitted or top-dose-only effect, or another doubt; inactive = no such curve, though single readings can be large or run the other way; also: potency is read from the fitted curve at half-maximal effect
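20 nM HPGD preincubated 15 min at room temperature with compound in 50 mM Tris-HCl pH 8, 0.01% Tween 20. Started with 1 mM NAD+ and 30 uM prostaglandin E2; NADH fluorescence (360/450 nm) read 5 times over 30-s intervals, last minus first.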
An asterisk follows results filed as active; u = inconclusive; x = not tested or not shown; [ ] = dose if it differs, or a comment. Unless noted, calls follow the shape of the dose curve; as a rule, active = well fitted curve in the direction sought with a large enough effect; inconclusive = small, poorly fitted or top-dose-only effect, or another doubt; inactive = no such curve, though single readings can be large; an effect the other way counts as inactive or inconclusive. Unless noted, % is scaled to controls: 0 for no effect and ±100 for the full control effect.

SMILES	ALDH1A1 inh	NPSR antag	12-hLO inh	IMPase cell inh	IMPase Li cell	HPGD block
CCOC(=O)c1oc2ccc(S(=O)(=O)n3nc(-c4ccccc4)cc3N)cc2c1C	11%	-27%[46.1 µM]	-10%	6	7%[38.3 µM]	-14%
CN1C2CCC1/C(=C\c1ccc(F)cc1)C(=O)/C2=C/c1ccc(F)cc1	-1%	-58%	-3%	-1	14%	-4%
Fc1ccc(N2CCN(C(c3cccs3)c3nnnn3CCc3ccccc3)CC2)cc1 (configuration not stated)	1µM*	-13%[46.1 µM]	-3%	u	3%	-2%
COC(C[C@H]1O[C@H]1[C@@H](O)[C@@H](C)OCc1ccccc1)OC	x	8%	x	x	x	x
Cc1cc(C)nc(NS(=O)(=O)c2ccc(NC(=O)Cn3c(=O)oc4ccccc43)cc2)n1	-10%	-11%[46.1 µM]	0%	1	-10%[38.3 µM]	-12%
Cc1[nH]c2ccccc2c1/C=C/c1cc[n+](C)cc1	u	10µM*	-1%	u	42%[38.3 µM]	-12%
COc1ccc(NC(=O)C(CCCCNC(=O)OC(C)(C)C)NC(=O)OCc2ccccc2)cc1 (configuration not stated)	-8%	-1%	2%	x	14%	-7%
O=C(Cc1ccc(Cl)cc1)Nc1ccc2c(c1)C(=O)NC2=O	0%	-2%	x	x	14%	x
COc1cc(C=O)ccc1OCCOCCOc1ccccc1Cl	u	-20%[46.1 µM]	-10%	-6	-12%[38.3 µM]	u
COc1ccc(CNC(=O)C2CCC(CNc3c(N4CCCCC4)c(=O)c3=O)CC2)cc1 (configuration not stated)	x	-3%	x	x	x	x
CC(C)(C)c1ccc(C(=O)Nc2ccc(NC(=O)c3ccc(Cl)c(Cl)c3)cc2)cc1	x	x	x	-4	x	x
COc1ccccc1NC(=O)CSc1nnc(CC(=O)Nc2cccc(C(F)(F)F)c2)n1C	7%	-13%[46.1 µM]	2%	6	-13%[38.3 µM]	-4%
COc1ccc(OC)c(NC(=O)CCc2nc(-c3ccc(C)cc3)no2)c1	x	x	x	1	x	x
CCOC(=O)c1c(NC(=O)CSc2nnc(-c3cccnc3)o2)sc(C(C)=O)c1C	-2%	-11%[46.1 µM]	-7%	-29	-3%[38.3 µM]	u
COCCn1c(-c2ccc(-c3ccc([N+](=O)[O-])cc3Br)o2)nc2c1c(=O)[nH]c(=O)n2CC(C)C	16µM*	-57%	x	x	6%	x
O=C(CSc1nnc(CN2CCOCC2)n1-c1ccccc1)N1CCc2ccccc21	7.9µM*	-7%[46.1 µM]	1%	28	-8%[38.3 µM]	0%
CCN1C(=O)c2cccc3c(S(=O)(=O)Nc4ccc(OC)cc4OC)ccc1c23	11µM*	-18%[46.1 µM]	-8%	-7	1%[38.3 µM]	-7%
Cc1cccc2cc(C#N)c(SCC(=O)NCC3CCCO3)nc12 (configuration not stated)	3%	u	-3%	u	0%	u
Cc1ccc(-c2noc(CSc3nnc(Cc4ccccc4)n3-c3ccc(Cl)cc3)n2)cc1	-3%	u	-6%	13	53%[38.3 µM]	-11%
CC1=C(C2=C(C)C(C(C)C)C3=C(C(=O)C(O)C3O)C2O)C(O)C2=C(C(O)C(O)C2=O)C1C(C)C (configuration not stated)	-7%	x	-5%	8	13%	-2%
COc1ccc(NC2=C(NCCO)C(=O)c3ccccc3C2=O)cc1	11µM*	-31%	-9%	x	38%	-18%
CCCC12CN3CC(C)(CN(C1)C3c1ccc3c(c1)OCO3)C2=O (configuration not stated)	2µM*	-1%[46.1 µM]	-10%	16	3%[38.3 µM]	-6%
Cc1cccc(-c2nnc(SCc3nc4ccccc4[nH]3)n2Cc2ccco2)c1	16%	-15%[46.1 µM]	-10%	-18	x	x
C[N+]1(CCC[N+]2(C)C[C@H]3[C@H](C2)[C@H]2C=C[C@@H]3CC2)CCOCC1 (some centres not stated)	7%[13.5 µM]	x	0%[11.4 µM]	x	-24%	3.2µM*
CC(=O)c1sc2nc(CSc3nnnn3-c3ccccc3)[nH]c(=O)c2c1C	25µM*	-13%	x	x	-6%	x
SMILES	ALDH1A1 inh	NPSR antag	12-hLO inh	IMPase cell inh	IMPase Li cell	HPGD block
CC(C)(C)c1ccc(C(O)CCCN2CCC(C(O)(c3ccccc3)c3ccccc3)CC2)cc1 (configuration not stated)	0%	u	-5%	0	17%	-1%
O=C(O)CC/C(=C\c1ccc(N2CCCC2)c([N+](=O)[O-])c1)c1nc2ccccc2s1	1.3µM*	-39%	x	x	0%	x
Cc1ccc(NC(=O)N2CCC(c3nc4c(nnn4Cc4cccc(Cl)c4)c(=O)[nH]3)CC2)cc1	-17%	-16%[46.1 µM]	-14%	-4	16%[38.3 µM]	2µM*
C[C@@](O)(CNS(=O)(=O)c1ccccc1)c1ccccc1	-3%[13.5 µM]	x	-2%[11.4 µM]	x	-2%	-3%
CCOc1ncccc1C(=O)OCC(=O)N1CCN(S(=O)(=O)c2ccccc2)CC1	6%	-6%[46.1 µM]	2%	10	-8%[38.3 µM]	-1%
Oc1cccc(/C=N/NC(=S)Nc2cccnc2)c1O	u	1%	-28%	x	4%	32µM*
Cc1ccc(-n2nc3c(c2NC(=O)/C=C\c2ccc4c(c2)OCO4)CSC3)cc1	u	-13%	-18%	x	5%	u
Cc1cc(NC(=O)c2ccc([N+](=O)[O-])cc2Cl)ccc1NC(=O)c1ccco1	8%	6%	1%	x	-4%	-7%
CCOC(=O)C1=C(C)c2ccccc2OC1(CC)C(=O)OCC (configuration not stated)	1%	x	0%[0.00818 µM]	x	13%	-11%
COc1cc(SC#N)ccc1N=Cc1c(C)[nH]n(-c2cccc3ccccc23)c1=O	0.45µM*	-11%[46.1 µM]	u	-4	16%[38.3 µM]	u
O=C(C1=C(O)C(=O)N(CCCN2CCOCC2)C1c1ccccn1)c1cccs1 (configuration not stated)	u	-23%[46.1 µM]	-7%	5	24%[38.3 µM]	-13%
O=C(/C=C/c1ccc(O)c(O)c1)O[C@H]1C[C@@](O)(C(=O)O)CC(O)C1O (some centres not stated)	-2%	x	-6%	x	16%	4%
COC(=O)c1c(-c2ccc(C)cc2)csc1NC(=O)C1CC=CCC1C(=O)O (configuration not stated)	u	-55%	-2%	x	2%	-21%
O=C(O)CCc1ccc(-c2ccc(F)cc2)n1CCC(=O)O	u	-5%[46.1 µM]	-2%	11[1.84 µM]	3%[38.3 µM]	-14%
Cc1ccc(C(=O)NC(=S)Nc2ccc(N3CCOCC3)cc2)c(C)c1	32µM*	-3%	x	x	6%	x
N#CCc1ccc(C(=O)c2ccccc2F)s1	-81%	-25%[46.1 µM]	-20%	2[1.84 µM]	18%[38.3 µM]	20µM*
O=C(c1ccccc1)c1ccccc1N1C(=O)C=CC1=O	3.2µM*	u	x	x	x	x
CCOC(=O)c1c(-c2ccc(C)o2)csc1NC(=O)CN1CCCCC1	u	u	x	x	14%	x
CC1=C(C(=O)Nc2ccccc2)C(c2ccco2)C(C#N)=C(SCc2ccccc2)N1 (configuration not stated)	u	u	-5%	10	34%[38.3 µM]	u
Cn1c(C(=O)N2CCN(c3ccc(Cl)cc3)CC2)cc2c(=O)[nH]c3ccccc3c21	0%	-16%[46.1 µM]	-1%	6	12%[38.3 µM]	-9%
COc1ccc(NCC(=O)N/N=C/c2c(C)nn(Cc3ccccc3)c2Cl)cc1	16µM*	0%	-4%	x	7%	u
COc1ccc(CNC(=O)CN2C(=O)NC3(CCCCCC3)C2=O)cc1OC	-6%	9%	x	x	2%	x
S=C(c1cn(CCOc2cccc3ccccc23)c2ccccc12)N1CCCC1	28µM*	-12%	-1%	x	3%	-11%
CCNc1ncc2nc(-c3ccc(Cl)cc3)c(=O)n(C)c2n1	u	x	x	x	-2%	x
c1ccc(-c2csc(Nc3cccnc3)n2)cc1	-2%	15%	x	x	10%	x
CCN(CC)c1c([N+](=O)[O-])c(=O)sc2ccccc12	-3%	15%	3%	x	-20%	u
